Measurements taken from PubChem BioAssay (NCATS).
Inconclusive results are not listed. Calls of active or inactive are those of the source. Unless noted, calls come from the whole dose curve; as a rule, active = well fitted curve in the direction sought with a large enough effect; inconclusive = small, poorly fitted or top-dose-only effect, or another doubt; inactive = no such curve, though single readings can be large; an effect the other way counts as inactive or inconclusive.

Tests used:
[1] = biological target: Luciferin 4-monooxygenase (Photinus pyralis) (UniProt P08659); experiment: Biochemical firefly luciferase enzyme assay for NPC (AID 624030);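 note: purified P. pyralis luciferase at 10 nM with luciferin and ATP substrate; 0% = DMSO and -100% = full luciferase inhibition by PTC124 control; nearly all actives have a fitted effect of over 70% in size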; details: purified P. pyralis luciferase, luminescence, 5 min; series mostly up to 58.6 µM
Chain of Luciferin 4-monooxygenase (Photinus pyralis) (P08659 whole entry, looked up): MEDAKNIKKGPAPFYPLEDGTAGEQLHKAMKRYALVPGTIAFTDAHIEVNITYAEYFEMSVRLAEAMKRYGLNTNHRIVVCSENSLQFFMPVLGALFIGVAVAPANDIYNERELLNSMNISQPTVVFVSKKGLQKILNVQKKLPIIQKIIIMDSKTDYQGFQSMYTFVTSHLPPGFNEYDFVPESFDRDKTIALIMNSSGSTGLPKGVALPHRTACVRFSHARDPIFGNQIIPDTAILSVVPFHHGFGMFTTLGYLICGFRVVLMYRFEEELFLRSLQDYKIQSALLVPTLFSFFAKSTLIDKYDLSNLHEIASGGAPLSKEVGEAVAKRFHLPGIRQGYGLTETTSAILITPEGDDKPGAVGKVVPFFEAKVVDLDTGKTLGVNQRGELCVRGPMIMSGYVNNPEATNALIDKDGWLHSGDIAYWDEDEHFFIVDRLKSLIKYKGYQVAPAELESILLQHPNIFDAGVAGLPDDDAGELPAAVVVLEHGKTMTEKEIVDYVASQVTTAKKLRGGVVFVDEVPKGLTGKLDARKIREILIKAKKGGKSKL
In short: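 Counter-screen for direct inhibition of the luciferase enzyme by approved-drug library compounds, run at 10 nM enzyme in 50 mM Tris acetate (final). Luminescence was read within 5 min of enzyme-buffer addition and normalized to PTC124 versus DMSO (0%).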

[2] = S16 Schwann cell viability assay (CellTiter-Glo assay) (AID 624031); details: S16 rat Schwann cells viability, 24 h; series mostly up to 57.5 µM;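 note: cellular ATP luminescence as a viability measure; plate controls were DMSO-treated cells for no effect and cell-free wells for full effect; nearly all actives have a fitted effect of over 70% in size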
In short: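 Native S16 rat Schwann cells, 500-750 cells/well in DMEM with 10% FBS, dosed with compound after overnight culture and incubated 24h at 37 degree Celsius/5% CO2. Viability by CellTiter-Glo luminescence; % activity normalized to no-cell wells and DMSO-treated cells.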

[3] = S16 Schwann cell PMP22 intronic element firefly luciferase assay (AID 624032); details: S16 rat Schwann cells, PMP22 element FLuc, 24 h; series mostly up to 57.5 µM;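 note: plate controls were DMSO for no effect and PTC124 positive control mean for full effect; nearly all actives have a fitted effect of over 30% in size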
In short: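 Rat S16 Schwann cells stably carrying a PMP22 intronic element-driven Fluc reporter were seeded overnight, then exposed to compounds for 24 h at 37 °C. Luminescence was normalized to PTC124 (positive control) and DMSO (0% activity).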

[4] = S16 Schwann cell PMP22 intronic element beta-lactamase assay (AID 624044; calls by dose curve;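 note: 0% = DMSO and -100% = potassium clavulanate positive control; nearly all actives have a fitted effect of over 15% in size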); details: S16 rat Schwann cells, PMP22 element beta-lactamase FRET, 24 h; ratio activity, negative = inhibition: at 38.3 µM (top of the series) unless noted
In short: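 Rat S16 Schwann cells with beta-Lac driven by a PMP22 intronic element, compound-treated 24 h at 37 °C. LiveBLAzer FRET B/G read: 460 nm normalized to potassium clavulanate vs DMSO; 535 nm FRET as viability; concentration-effect curves classified.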

O=[N+]([O-])c1c(Cl)cccc1-c1c[nH]cc1Cl
inactive: Potency [1] | Potency [2] | Potency [3] | ratio activity, negative = inhibition [4] -0.605%

CCCCCCCCCCCC(=O)N(CCO)CCO
inactive: Potency [1] | Potency [3] | ratio activity, negative = inhibition [4] 0%

Cc1cccc(Nc2ncccc2C(=O)O)c1C
inactive: Potency [2] | Potency [3] | ratio activity, negative = inhibition [4] 6.34%

NCC(O)CC(=O)O (stereo unspecified)
inactive: Potency [1] | Potency [2] | Potency [3] | ratio activity, negative = inhibition [4] 4.25%

O=C1c2ccccc2C(=O)C1c1ccc(F)cc1
inactive: Potency [1] | Potency [2] | Potency [3] | ratio activity, negative = inhibition [4] 2.55%

O=C1c2ccccc2C(=O)c2c1ccc(O)c2O
inactive: Potency [3] | ratio activity, negative = inhibition [4] 0.767%

O=C(O)CC/C=C\CC[C@@H]1[C@@H](N2CCCCC2)[C@@H](O)C[C@@H]1OCc1ccc(-c2ccccc2)cc1
inactive: Potency [1] | Potency [2] | Potency [3] | ratio activity, negative = inhibition [4] -1.41%

CN(C)CCC=C1c2ccccc2C(C)(C)c2ccccc21
inactive: Potency [1] | Potency [3] | ratio activity, negative = inhibition [4] -0.444%

CN(Cc1ccccc1)Cc1ccccc1
inactive: Potency [1] | Potency [2] | Potency [3] | ratio activity, negative = inhibition [4] 0.417%

CN(C)CCOc1ccc(/C(=C(/CCCl)c2ccccc2)c2ccccc2)cc1
inactive: Potency [1] | ratio activity, negative = inhibition [4] -1.5%

O=c1[nH]c(=O)n([C@H]2C[C@H](O)[C@@H](CO)O2)cc1/C=C/Br
inactive: Potency [2] | ratio activity, negative = inhibition [4] -1.39%

CCOC(=O)c1cc(-c2ccccc2)nc2ccc(C)cc12
inactive: Potency [1] | Potency [2] | ratio activity, negative = inhibition [4] 4.28%

CC(=O)N=c1sc(S(N)(=O)=O)nn1C
inactive: Potency [1] | Potency [3] | ratio activity, negative = inhibition [4] -0.416% [at 17.1 µM]
